Test results: PubChem BioAssay (EPA / NIEHS)
Calls of active or inactive are those of the source. Rule for the calls: active = hit-call score of the fitted dose curve at least 0.9, where 1 is the maximum; inactive = score below 0.9.

How the values were obtained:
[1] = target: Bile acid receptor (Homo sapiens) (UniProt Q96RI1); assay: ATG_IR1_CIS: Attagene CIS-FACTORIAL HepG2 Assay for human Nuclear Receptor Subfamily 1 Group H Member 4 (NR1H4), IR1 submotif (AID 2282946); conditions: IR1 reporter transcription, actives raise or lower the signal
Sequence of Bile acid receptor (Homo sapiens) (Q96RI1 whole entry, looked up): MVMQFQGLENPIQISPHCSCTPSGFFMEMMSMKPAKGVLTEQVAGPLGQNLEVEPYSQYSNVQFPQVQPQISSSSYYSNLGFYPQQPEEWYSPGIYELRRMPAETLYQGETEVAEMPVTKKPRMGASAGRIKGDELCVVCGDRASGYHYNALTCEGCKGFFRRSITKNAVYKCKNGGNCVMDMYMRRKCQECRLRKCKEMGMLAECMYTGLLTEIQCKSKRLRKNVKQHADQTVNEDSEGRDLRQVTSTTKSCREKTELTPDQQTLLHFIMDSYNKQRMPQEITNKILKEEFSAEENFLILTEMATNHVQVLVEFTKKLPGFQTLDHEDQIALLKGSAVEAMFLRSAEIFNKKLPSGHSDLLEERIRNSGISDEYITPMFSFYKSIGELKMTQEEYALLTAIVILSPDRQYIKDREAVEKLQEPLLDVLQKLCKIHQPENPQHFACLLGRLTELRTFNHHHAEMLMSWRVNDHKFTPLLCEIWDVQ
How it was run: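 Transient MRTU transfection, HepG2; 24 h dosing; RNA → RT-PCR → 6-FAM primer extension → HpaI digest → capillary electrophoresis fluorescence. Gain/loss of signal fitted relative to DMSO.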

[2] = ATG_GRE_CIS: Attagene CIS-FACTORIAL HepG2 Assay for human Glucocorticoid Response Elements (GRE) (AID 2282947); conditions: HepG2 GRE cis-reporter, Attagene multiplex mRNA; actives raise or lower the signal
How it was run: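 HepG2 cells transiently transfected with multiple cis-promoter reporter units measure endogenous TF activity; 24 h compound exposure. Reporter mRNA quantified by RT-PCR, FAM labelling, HpaI digestion and capillary electrophoresis; bidirectional fit vs DMSO baseline.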

[3] = ATG_ISRE_CIS: Attagene CIS-FACTORIAL HepG2 Assay for human Interferon Regulatory Factor 1 (IRF1) binding to an Interferon-Stimulated Response Element (ISRE) (AID 2282948); conditions: HepG2 ISRE cis-reporter (Attagene), mRNA transcription readout; actives raise or lower the signal
How it was run: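 Transfected HepG2 (multiple reporter transcription units, cis elements) dosed 24 h. RNA → oligo(dT) RT → PCR → 6-FAM primer extension → HpaI → CE. DMSO = negative control/baseline.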

[4] = ATG_M_32_CIS: Attagene CIS-FACTORIAL HepG2 Assay for M32 Transcription Factor (Internal Marker) (AID 2282949); conditions: HepG2 Attagene cis-factorial M32 reporter, mRNA; actives raise or lower the signal;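 note: background control marker of the multiplexed CIS panel rather than a real target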
How it was run: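 Following 24 h chemical exposure of HepG2 cells transiently expressing cis-promoter reporter constructs, reporter transcript levels were determined by RT-PCR with fluorescent labelling and capillary electrophoresis, then fitted bidirectionally against DMSO.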

[5] = ATG_M_06_CIS: Attagene CIS-FACTORIAL HepG2 Assay for M06 Transcription Factor (Internal Marker) (AID 2282950); conditions: HepG2 Attagene CIS-FACTORIAL M06 internal marker reporter; actives raise or lower the signal
How it was run: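 Cells (HepG2, transiently carrying cis-driven reporter units) receive chemical for 24 h before RNA isolation. Reporter cDNA is PCR-amplified, FAM-labelled by primer extension, HpaI-digested and sized on a capillary analyser.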

[6] = target: Hypoxia-inducible factor 1-alpha (Homo sapiens) (UniProt Q16665); assay: ATG_HIF1a_CIS: Attagene CIS-FACTORIAL HepG2 Assay for human Hypoxia Inducible Factor 1 (HIF1A) (AID 2282951); conditions: HepG2 Attagene cis-factorial HIF1a reporter transcription; actives raise or lower the signal
Sequence of Hypoxia-inducible factor 1-alpha (Homo sapiens) (Q16665 whole entry, looked up): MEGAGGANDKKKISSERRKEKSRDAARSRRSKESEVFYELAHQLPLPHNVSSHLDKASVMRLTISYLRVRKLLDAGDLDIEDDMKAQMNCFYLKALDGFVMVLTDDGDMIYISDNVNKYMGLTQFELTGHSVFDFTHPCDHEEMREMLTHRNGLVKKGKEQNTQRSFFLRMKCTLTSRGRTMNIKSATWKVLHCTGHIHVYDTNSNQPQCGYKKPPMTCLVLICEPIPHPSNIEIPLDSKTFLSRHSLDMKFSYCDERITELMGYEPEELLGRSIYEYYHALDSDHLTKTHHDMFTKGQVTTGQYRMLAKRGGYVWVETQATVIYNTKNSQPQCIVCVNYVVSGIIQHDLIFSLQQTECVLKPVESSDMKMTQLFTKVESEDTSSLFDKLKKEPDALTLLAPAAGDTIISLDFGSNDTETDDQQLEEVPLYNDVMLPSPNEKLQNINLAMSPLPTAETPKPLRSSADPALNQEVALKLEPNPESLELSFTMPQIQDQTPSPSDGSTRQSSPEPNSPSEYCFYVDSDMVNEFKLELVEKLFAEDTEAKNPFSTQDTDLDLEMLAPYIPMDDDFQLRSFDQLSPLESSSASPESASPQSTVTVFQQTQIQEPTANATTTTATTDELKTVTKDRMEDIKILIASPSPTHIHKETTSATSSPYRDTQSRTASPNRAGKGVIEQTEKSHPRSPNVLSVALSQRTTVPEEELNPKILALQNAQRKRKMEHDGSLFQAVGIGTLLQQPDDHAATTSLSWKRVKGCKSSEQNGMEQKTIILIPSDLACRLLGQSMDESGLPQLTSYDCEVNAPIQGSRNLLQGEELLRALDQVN
How it was run: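 Dosed 24 h, transfected HepG2 cells yielded total RNA whose reporter transcripts were RT-PCR-amplified and sized by capillary electrophoresis using fluorescent labelling; DMSO defined baseline, with gain and loss of signal both fitted.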

[7] = target: Hepatocyte nuclear factor 6 (Homo sapiens) (UniProt Q9UBC0); assay: ATG_HNF6_CIS: Attagene CIS-FACTORIAL HepG2 Assay for human Hepatocyte Nuclear Factor 6 (HNF6) (AID 2282952); conditions: HepG2 Attagene cis-factorial HNF6 reporter transcription; actives raise or lower the signal
Sequence of Hepatocyte nuclear factor 6 (Homo sapiens) (Q9UBC0 whole entry, looked up, the tested form may be a part): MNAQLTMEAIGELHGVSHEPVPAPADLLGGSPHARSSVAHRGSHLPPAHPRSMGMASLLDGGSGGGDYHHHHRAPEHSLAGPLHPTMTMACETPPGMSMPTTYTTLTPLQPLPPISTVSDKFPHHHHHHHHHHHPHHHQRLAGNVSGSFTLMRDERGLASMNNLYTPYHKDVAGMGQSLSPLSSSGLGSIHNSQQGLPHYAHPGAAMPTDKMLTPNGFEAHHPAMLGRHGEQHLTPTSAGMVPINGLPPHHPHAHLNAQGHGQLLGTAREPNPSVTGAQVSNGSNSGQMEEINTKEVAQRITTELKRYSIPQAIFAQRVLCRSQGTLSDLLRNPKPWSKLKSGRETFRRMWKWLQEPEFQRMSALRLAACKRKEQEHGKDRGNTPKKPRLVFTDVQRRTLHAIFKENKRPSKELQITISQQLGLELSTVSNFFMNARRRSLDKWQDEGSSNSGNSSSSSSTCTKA
How it was run: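 HepG2 cells transiently transfected with cis-element-driven multiplexed reporter units measuring endogenous transcription factor activity. After 24 h exposure, reporter mRNA quantified by RT-PCR, FAM-labelled fragments and capillary electrophoresis; bidirectional fitting versus DMSO.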

[8] = target: Heat shock factor protein 1 (Homo sapiens) (UniProt Q00613); assay: ATG_HSE_CIS: Attagene CIS-FACTORIAL HepG2 Assay for human Heat Shock Transcription Factor 1 (HSE) (AID 2282953); conditions: HepG2 HSE cis-reporter, Attagene RNA transcription; actives raise or lower the signal
Sequence of Heat shock factor protein 1 (Homo sapiens) (Q00613 whole entry, looked up): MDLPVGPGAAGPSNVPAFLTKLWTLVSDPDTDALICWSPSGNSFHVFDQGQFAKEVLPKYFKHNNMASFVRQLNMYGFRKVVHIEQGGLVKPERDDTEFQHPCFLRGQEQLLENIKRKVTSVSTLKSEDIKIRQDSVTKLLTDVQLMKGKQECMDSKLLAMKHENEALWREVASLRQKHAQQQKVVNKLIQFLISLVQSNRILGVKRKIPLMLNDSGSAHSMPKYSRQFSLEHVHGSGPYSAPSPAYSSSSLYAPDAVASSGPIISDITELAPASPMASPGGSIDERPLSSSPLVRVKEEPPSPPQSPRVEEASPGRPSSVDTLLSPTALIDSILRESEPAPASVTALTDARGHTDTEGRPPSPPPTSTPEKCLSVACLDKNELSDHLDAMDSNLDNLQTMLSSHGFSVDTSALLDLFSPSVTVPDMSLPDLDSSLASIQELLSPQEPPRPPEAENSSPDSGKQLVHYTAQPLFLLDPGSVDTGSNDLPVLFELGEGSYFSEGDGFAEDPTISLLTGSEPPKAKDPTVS
How it was run: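 Liver-derived HepG2 cells carry transiently introduced multiple reporter units governed by cis promoters. Reporter RNA measured 24 h post-dose through reverse transcription, PCR amplification, fluorescent labelling and capillary electrophoresis, normalised to DMSO.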

[9] = ATG_MRE_CIS: Attagene CIS-FACTORIAL HepG2 Assay for human Metal Responsive Element (MRE) (AID 2282954); conditions: HepG2 MRE cis-reporter transcription, Attagene multiplex; actives raise or lower the signal
How it was run: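 HepG2 cells transiently transfected with multiple cis-element reporter units measure endogenous MTF1-driven transcription. After 24 h compound exposure, reporter mRNA is quantified by RT-PCR with 6-FAM labelling, HpaI digestion and capillary electrophoresis; bidirectional fits versus DMSO.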

[10] = target: Paired box protein Pax-6 (Homo sapiens) (UniProt P26367); assay: ATG_Pax6_CIS: Attagene CIS-FACTORIAL HepG2 Assay for human Paired Box 6 (PAX6) (AID 2282956); conditions: HepG2 CIS-FACTORIAL PAX6 reporter transcription, RNA readout; actives raise or lower the signal
Sequence of Paired box protein Pax-6 (Homo sapiens) (P26367 whole entry, looked up): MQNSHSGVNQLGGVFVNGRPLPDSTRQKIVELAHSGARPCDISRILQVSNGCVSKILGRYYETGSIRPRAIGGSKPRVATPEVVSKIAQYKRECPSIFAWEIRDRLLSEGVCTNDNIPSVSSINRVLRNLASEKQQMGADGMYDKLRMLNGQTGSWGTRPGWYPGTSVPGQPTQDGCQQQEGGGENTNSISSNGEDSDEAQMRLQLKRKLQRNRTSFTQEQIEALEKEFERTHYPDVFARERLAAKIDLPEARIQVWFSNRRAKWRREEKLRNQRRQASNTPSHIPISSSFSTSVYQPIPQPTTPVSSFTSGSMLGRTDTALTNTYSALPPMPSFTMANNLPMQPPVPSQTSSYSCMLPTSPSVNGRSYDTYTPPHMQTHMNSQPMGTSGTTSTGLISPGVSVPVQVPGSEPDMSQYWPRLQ
How it was run: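 Transient MRTU transfection of HepG2 → compound exposure 24 h → TriZol RNA, oligo(dT) RT → PCR, 6-FAM primer extension, HpaI cut → capillary electrophoresis; activity fitted both directions against DMSO.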

[11] = ATG_PXRE_CIS: Attagene CIS-FACTORIAL HepG2 Assay for human Pregnane X Receptor Element (PXRE) (AID 2282957); conditions: HepG2 Attagene CIS-FACTORIAL PXRE reporter, mRNA; actives raise or lower the signal
How it was run: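 HepG2 cells transiently transfected with cis-element-driven multiplexed reporter units; after 24 h chemical exposure, reporter mRNA measured by RT-PCR, 6-FAM labelling, HpaI digestion and capillary electrophoresis. Bidirectional fitting relative to DMSO.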

[12] = ATG_PPRE_CIS: Attagene CIS-FACTORIAL HepG2 Assay for human Peroxisome Proliferator-activated Response Element (PPRE) (AID 2282958); conditions: HepG2 PPRE cis-element reporter, Attagene transcription factor profiling; actives raise or lower the signal
How it was run: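 Measured endpoint: PPRE-controlled reporter mRNA, detected by RT-PCR and capillary electrophoresis fluorescence, from transiently transfected HepG2 cells 24 h after dosing. Curves fitted in both directions using DMSO baseline.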

[13] = ATG_RORE_CIS: Attagene CIS-FACTORIAL HepG2 Assay for human RAR-related Orphan Receptor Element (RORE) (AID 2282959); conditions: HepG2 Attagene cis-factorial RORE reporter, mRNA; actives raise or lower the signal
How it was run: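 Transiently transfected HepG2 reporter cells were treated 24 h. Reporter transcripts were detected by RT-PCR and capillary electrophoresis, with bidirectional fitting against DMSO.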

[14] = ATG_Sox_CIS: Attagene CIS-FACTORIAL HepG2 Assay for human SRY-box transcription factor (SOX) (AID 2282960); conditions: HepG2 Attagene cis-factorial SOX reporter, mRNA; actives raise or lower the signal
How it was run: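 Gain- or loss-of-signal endpoint, fitted bidirectionally with DMSO as negative control. Based on reporter mRNA from transfected HepG2 cells harvested 24 h post-treatment and quantified via RT-PCR and capillary electrophoresis.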

[15] = target: Transcription factor Sp1 (Homo sapiens) (UniProt P08047); assay: ATG_Sp1_CIS: Attagene CIS-FACTORIAL HepG2 Assay for human Specificity Protein 1 (Sp1) (AID 2282961); conditions: HepG2 Sp1 cis-reporter transcription, actives raise or lower the signal
Sequence of Transcription factor Sp1 (Homo sapiens) (P08047 whole entry, looked up, the tested form may be a part): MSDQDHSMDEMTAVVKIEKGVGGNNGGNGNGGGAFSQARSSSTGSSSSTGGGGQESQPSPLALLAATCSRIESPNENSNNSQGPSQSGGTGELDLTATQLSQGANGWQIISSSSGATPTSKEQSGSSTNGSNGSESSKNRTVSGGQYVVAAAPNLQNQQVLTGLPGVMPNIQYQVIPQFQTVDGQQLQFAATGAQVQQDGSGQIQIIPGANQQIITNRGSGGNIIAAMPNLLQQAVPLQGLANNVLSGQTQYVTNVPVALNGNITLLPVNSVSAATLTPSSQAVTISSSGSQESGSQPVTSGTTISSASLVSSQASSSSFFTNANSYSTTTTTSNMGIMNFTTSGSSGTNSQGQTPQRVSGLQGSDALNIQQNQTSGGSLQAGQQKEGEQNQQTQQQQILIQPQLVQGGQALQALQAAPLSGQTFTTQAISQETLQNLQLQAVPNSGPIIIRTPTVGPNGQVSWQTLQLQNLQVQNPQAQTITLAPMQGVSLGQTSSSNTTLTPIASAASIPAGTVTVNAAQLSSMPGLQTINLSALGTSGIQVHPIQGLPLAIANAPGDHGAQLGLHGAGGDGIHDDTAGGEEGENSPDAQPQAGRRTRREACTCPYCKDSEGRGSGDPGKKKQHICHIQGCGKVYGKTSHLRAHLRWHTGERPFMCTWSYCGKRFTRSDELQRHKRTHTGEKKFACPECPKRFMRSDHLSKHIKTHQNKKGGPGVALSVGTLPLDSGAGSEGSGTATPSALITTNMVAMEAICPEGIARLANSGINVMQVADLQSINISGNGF
How it was run: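 Endpoint reflects endogenous Sp1 transcriptional activity, not an exogenous fusion protein: HepG2 cells with transfected cis-regulated reporters, 24 h dosing, RT-PCR/capillary electrophoresis mRNA read-out, DMSO-normalised bidirectional fit.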

[16] = ATG_SREBP_CIS: Attagene CIS-FACTORIAL HepG2 Assay for human Sterol Regulatory Element Binding (SREBP) (AID 2282962); conditions: HepG2 Attagene cis-factorial SREBP reporter, mRNA; actives raise or lower the signal
How it was run: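 Transfected HepG2 (cis-regulated reporter library, endogenous TFs) → compound 24 h → total RNA → oligo(dT) RT → reporter-specific PCR → FAM primer extension, HpaI cut → CE fluorescence. Fit bidirectional vs DMSO.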

[17] = target: Signal transducer and activator of transcription 3 (Homo sapiens) (UniProt P40763); assay: ATG_STAT3_CIS: Attagene CIS-FACTORIAL HepG2 Assay for human Signal Transducer and Activator of Transcription 3 (STAT3) (AID 2282963); conditions: HepG2, Attagene cis-factorial STAT3 reporter transcription; actives raise or lower the signal
Sequence of Signal transducer and activator of transcription 3 (Homo sapiens) (P40763 whole entry, looked up): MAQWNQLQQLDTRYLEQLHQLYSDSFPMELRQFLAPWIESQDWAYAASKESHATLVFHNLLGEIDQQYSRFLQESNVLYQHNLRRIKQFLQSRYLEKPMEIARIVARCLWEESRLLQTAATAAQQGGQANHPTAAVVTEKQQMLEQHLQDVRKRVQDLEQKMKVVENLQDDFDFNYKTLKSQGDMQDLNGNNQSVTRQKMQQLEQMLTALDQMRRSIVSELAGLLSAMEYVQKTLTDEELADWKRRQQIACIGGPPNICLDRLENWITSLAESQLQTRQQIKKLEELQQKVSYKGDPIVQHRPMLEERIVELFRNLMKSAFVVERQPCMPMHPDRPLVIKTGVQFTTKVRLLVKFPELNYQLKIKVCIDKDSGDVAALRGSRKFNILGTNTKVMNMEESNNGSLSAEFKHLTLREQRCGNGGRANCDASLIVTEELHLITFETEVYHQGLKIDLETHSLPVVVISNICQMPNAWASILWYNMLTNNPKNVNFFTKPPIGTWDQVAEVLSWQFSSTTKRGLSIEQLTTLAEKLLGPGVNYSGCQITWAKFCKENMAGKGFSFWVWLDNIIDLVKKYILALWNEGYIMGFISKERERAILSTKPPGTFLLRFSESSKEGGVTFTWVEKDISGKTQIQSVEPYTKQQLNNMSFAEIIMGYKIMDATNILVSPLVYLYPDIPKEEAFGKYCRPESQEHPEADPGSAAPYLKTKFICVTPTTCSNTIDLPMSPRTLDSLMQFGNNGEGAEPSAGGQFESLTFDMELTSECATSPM
How it was run: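 HepG2 cells transiently transfected with cis-element-driven multiple reporter transcription units; after 24 h chemical exposure, reporter mRNA measured by RT-PCR, 6-FAM primer-extension labelling, HpaI digestion and capillary electrophoresis. Bidirectional fitting versus DMSO baseline.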

[18] = ATG_TCF_b_cat_CIS: Attagene CIS-FACTORIAL HepG2 Assay for human T-Cell-Factor with beta-catenin (TCF/b-cat) (AID 2282965); conditions: HepG2 TCF/beta-catenin cis-reporter transcription, actives raise or lower the signal
How it was run: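 HepG2 cells transiently transfected with multiple cis-promoter-regulated reporter transcription units, so endogenous transcription factor activity is measured. Reporter mRNA read 24 hours after dosing by RT-PCR, fluorescent labelling and capillary electrophoresis; bidirectional fitting against DMSO.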

[19] = ATG_PBREM_CIS: Attagene CIS-FACTORIAL HepG2 Assay for human Phenobarbital-responsive Enhancer Module (PBREM) (AID 2282955); conditions: HepG2 PBREM cis-reporter, Attagene multiplexed transcription; actives raise or lower the signal
How it was run: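 Transfected liver-derived HepG2 cells exposed 24 h; PBREM reporter transcript quantified via RT-PCR and capillary electrophoresis, with activity in either direction referenced to DMSO.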

[20] = ATG_TA_CIS: Attagene CIS-FACTORIAL HepG2 Assay for human TA Basal Promoter (AID 2282964); conditions: HepG2 Attagene CIS-factorial TA basal promoter reporter; actives raise or lower the signal
How it was run: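 Background internal-marker endpoint from a 52-component HepG2 cis-reporter panel. Cells treated 24 h; reporter transcripts quantified via RT-PCR and CE fluorescence against DMSO baseline.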

Measured: AC50

C=CC(=O)OCCOC1C2CCC1C1CC=CC12 (stereo not given)
not listed: [19] | [20]
inactive: all other assays above

O=Nc1ccc(O)cc1
not listed: [9]
inactive: all other assays above

CCCCCCCCc1ccc(Nc2ccc(CCCCCCCC)cc2)cc1
active: [11] 6.3 µM
not listed: [13]
inactive: all other assays above

CCOc1nc(F)cc2nc(S(=O)(=O)Nc3c(Cl)cccc3C(=O)OC)nn12
active: [11] 7.46 µM
not listed: [18]
inactive: all other assays above

CC=CC(F)(F)C(F)(F)C(F)(F)F
inactive: all assays above

CCCCCC/C=C\CCCCCCCC(=O)O
inactive: all assays above

COC(=O)c1sccc1S(N)(=O)=O
active: [11] 79.3 µM
inactive: all other assays above
